From PubChem BioAssay (NCATS) come the findings set out here.

Each structure is given as a SMILES string. Results filed as inconclusive are left out. Active and inactive are the calls of the source. Unless noted, the call rests on the fitted dose curve; in most records, active means well fitted curve in the direction sought with a large enough effect; inconclusive means small, poorly fitted or top-dose-only effect, or another doubt; inactive means no such curve, though single readings can be large; an effect the other way counts as inactive or inconclusive. *1 amine or outer side, *2 acyl side, *3 side chain or, on linkers, in order; H or OH if unused. Where a SMILES comes first, the peptide text is derived from it. Bridges are numbered along the chain shown (N, C = ends). [ ]: non-standard residue; d: D form. The star is where a group is joined. X5 = NC1=N[C@@H]([C@H](N[*:1])C(=O)[*:2])C[C@H](O)N1; ΔAla(Z-3-ureido) = NC(=O)N/C=C(\N)C(=O)O; β3hOrn = NCCC[C@H](N)CC(=O)*; Dap = NC[C@H](N)C(=O)O

Assay [1] in a line: qHTS Assay for Identifying Gametocytocidal Compounds (AID 743244). Further: potency means the concentration at half of the fitted maximal effect.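 On max response: on the % scale 0 is the no-effect control and ±100 the full control effect; actives lower the fluorescent signal which means gametocytes are killed.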 Particulars: P. falciparum 3D7 stage III-V gametocytes, alamarBlue, 72 h; max response: stronger effect = lower value. The procedure, abridged:
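Late gametocytes (III–V), P. falciparum 3D7; 72 h drug, then 24 h alamarBlue; resazurin reduction read by fluorescence.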
(In general: In qHTS, concentration-response curves come from the screen itself.)

Assay [2] is described as follows: qHTS assay to identify small molecule inhibitors of chordoma cells - UCH-2 (AID 1259356). Further: on the % scale 0 is the no-effect control and ±100 the full control effect.
Assay [3] in a line: qHTS profiling for inhibitors of Plasmodium falciparum (3D7) proliferation (AID 743322; call rule not given here;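 further: infected erythrocytes exposed to compound for 72 h before lysis; 100% = DMSO vehicle wells and 0% = 0.29 µM artemisinin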). Particulars: P. falciparum 3D7 proliferation; at 28.7 µM (top of the series) unless noted. The procedure, abridged:
(§1)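 Parasite DNA was quantified by SYBR Green I fluorescence (ex 485, em 535 nm) after overnight lysis in saponin/Triton buffer at room temperature. Cultures at 0.3% parasitemia and 2.5% hematocrit were first exposed to compound for 72 h at 37 C; signals were normalised to artemisinin (0.29 uM) and vehicle wells.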

The nature of assay [4]: qHTS profiling for inhibitors of Plasmodium falciparum (DD2) proliferation (AID 743323; call rule not given here). Conditions: lower = more inhibition; at 28.7 µM (top of the series) unless noted. Put shortly: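 Parasite DNA quantified by SYBR Green fluorescence (ex 485, em 535 nm) after saponin/Triton lysis and overnight dark incubation. Cultures: 0.3% parasitemia, 2.5% hematocrit, 72 h, 37 C; data scaled between DMSO and 0.29 uM artemisinin.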

The nature of assay [5]: qHTS profiling for inhibitors of Plasmodium falciparum (HB3) proliferation (AID 743324).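 Further: 100% = DMSO vehicle wells and 0% = artemisinin-treated control wells.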 Conditions: Plasmodium falciparum HB3 blood-stage proliferation; at 28.7 µM (top of the series) unless noted. Put shortly:
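SYBR Green fluorescence (485 ex/535 em) of lysed cultures, incubated overnight at room temperature in the dark, quantifies parasite DNA. Infected erythrocytes at 0.3% parasitemia and 2.5% hematocrit were exposed 72 h; values normalized to DMSO and 0.29 uM artemisinin controls.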

The nature of assay [6]: qHTS assay for small molecule antagonists of the retinoid-related orphan receptor gamma (ROR-gamma) signaling pathway - cell viability counter screen (AID 720652; active means well fitted curve in the direction sought with a large enough effect in the repeat runs; an effect the other way counts as inactive or inconclusive;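 further: CHO reporter cells with doxycycline-induced ROR-gamma expression; compound exposure lasted 16 hr before ATP read; on the % scale 0 is the no-effect control and ±100 the full control effect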). The procedure, abridged: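 CHO RORE-LUC/TET-ROR line, 1,000 cells/well, 37 C 5% CO2 5 hr; cpd or DMSO + doxycycline induction, 16 hr. CellTiter-Glo, 30 min RT, luminescence = ATP content.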
A short description of assay [7]: qHTS assay for small molecule agonists of the antioxidant response element (ARE) signaling pathway measured by Nrf2-dependant transcriptional activity - cell viability counter screen (AID 720653; active means well fitted curve in the direction sought with a large enough effect in the repeat runs; an effect the other way counts as inactive or inconclusive; further: on the % scale 0 is the no-effect control and ±100 the full control effect). Particulars: ARE-bla HepG2 viability, CellTiter-Glo ATP luminescence, 16 h; stronger effect = lower value. The procedure, abridged: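 ARE-bla HepG2 cells treated with compounds for 16 h at 37C; this counter screen measures viability as intracellular ATP by CellTiter-Glo luminescence after 30 min at room temperature.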

A short description of assay [8]: qHTS assay for cell viability of HEK293 cells (AID 743288). Further: on the % scale 0 is the no-effect control and ±100 the full control effect; nearly all actives have a fitted effect of over 50% in size. Particulars: ATP luminescence (CellTiter-Glo), 18 h; max response: stronger effect = lower value. The procedure, abridged: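 Readout is luciferase-coupled ATP content (CellTiter-Glo luminescence, 30 min room temperature) as a measure of metabolically competent cells. Parental HEK293 cells were plated 5 h or more before compound addition, then treated 18 h at 37 C.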

Assay [9] in a line: qHTS assay for cell viability of the p53RE-bla HCT-116 cell line (AID 743292). Further: on the % scale 0 is the no-effect control and ±100 the full control effect; nearly all actives have a fitted effect of over 55% in size. The procedure, abridged:
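ATP-based luminescent viability (CellTiter-Glo, 30 min RT) after 16 h compound treatment at 37 C of p53RE-bla HCT-116 cells, seeded at 4,000 cells/well and rested 5 h before dosing.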

The nature of assay [10]: qHTS profiling of the MIPE4 collection as inhibitors of Plasmodium falciparum (3D7) proliferation (AID 743344; call rule not given here;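 further: scaled between DMSO vehicle wells and 0.29 µM artemisinin as full inhibition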). Particulars: P. falciparum 3D7 in erythrocytes, SYBR Green DNA fluorescence, 72 h; at 28.5 µM (top of the series). Put shortly: as §1
A short description of assay [11]: qHTS profiling of the MIPE4 collection as inhibitors of Plasmodium falciparum (DD2) proliferation (AID 743345; call rule not given here). Particulars: P. falciparum Dd2 in erythrocytes, SYBR Green DNA, 72 h; at 28.5 µM (top of the series). The procedure, abridged:
as §1

Assay [12] is described as follows: qHTS profiling of the MIPE4 collection as inhibitors of Plasmodium falciparum (DD2) proliferation (Rep 2) (AID 743346; call rule not given here). Particulars: P. falciparum Dd2 in erythrocytes, SYBR Green DNA, 72 h; at 28.5 µM (top of the series). The procedure, abridged:
as §1

The nature of assay [13]: qHTS profiling of the MIPE4 collection as inhibitors of Plasmodium falciparum (HB3) proliferation (AID 743347; call rule not given here;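 further: plate controls were DMSO vehicle wells for no effect and artemisinin wells for full effect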). Conditions: P. falciparum HB3 in erythrocytes, SYBR Green DNA, 72 h; at 28.5 µM (top of the series). Put shortly: as §1

Regarding `CC(C)c1ncc([N+](=O)[O-])n1C`, the max response in [1] is 3.27% (inactive). Further, the Potency result in assay [2] is “inactive”.

For `O=C(NNCNNC(=O)c1ccncc1)c1ccncc1`, in [1], the max response is 16.9% (inactive). Moreover, in assay [2], the Potency entry is “inactive”.

Turning to `CC(=O)Nc1ccc(NC(=S)NC(=O)c2ccc(C(C)(C)C)cc2)cc1`, the max response in [1] is -8.07% (inactive). In addition, in assay [2], the Potency result was “inactive”.

Regarding `CCN(CC)C(=S)S`, the Potency in assay [1] was 6.31 µM (active). The molecule also came in with a remaining parasite growth % (stronger effect = lower value) in assay [3] of 87.7%. The molecule also yielded an activity, percent of control in assay [4] of 82.5%. Also, in [5], the remaining proliferation (% of control), lower = more inhibition is 84.6%. The Potency entry in assay [2] was “inactive”.

Turning to `Oc1cccc(O)c1O`, the outcome in assay [6] and in assay [9] was inactive. Besides, the max response in assay [7] was -24.8% (inactive); in [1], -2.15% (inactive); in assay [8], -17.5% (inactive). For the same molecule, the Potency entry in assay [2] was “inactive”.

In the case of `COC(=O)[C@H]1[C@H]2C[C@@H]3c4[nH]c5cc(OC)ccc5c4CCN3C[C@H]2C[C@H](OC)[C@@H]1OC`, the max response in assay [1] is 15% (inactive). In [2], the Potency result was “inactive”.

Turning to `CC(=O)[C@H]1CC[C@H]2[C@@H]3C=CC4=CC(=O)CC[C@@]4(C)[C@H]3CC[C@]12C`, the parasite growth, % of DMSO control in [10] worked out at 84.6%. This molecule registered a parasite growth remaining, % of DMSO control (lower = more inhibition) in assay [11] of 96.9%. Moreover, the parasite growth, % of control (lower = inhibition) in [12] was 165%. Moreover, the growth, % of control in [13] is 95.1%. In addition, the Potency entry in assay [2] is “inactive”.

`Oc1ccc(Cl)c2c1CCC2`: the max response in assay [1] is -5.98% (inactive). For the same molecule, the Potency entry in [2] is “inactive”.

With `C=CCN1CCCC1CNC(=O)c1cc(S(N)(=O)=O)cc(OC)c1OC` (stereo not given), in assay [1], the max response was -2.17% (inactive). Besides, in assay [2], the Potency result was “inactive”.

Turning to `CN(C)CCCSc1ccccc1NC(=O)/C=C/c1ccccc1`, the max response in assay [1] was -4.09% (inactive).

Regarding `NS(=O)(=O)c1cc2c(cc1Cl)NC(Cc1ccccc1)NS2(=O)=O` (stereo not given), in [1], the max response is 18.5% (inactive). Besides, the Potency result in [2] was “inactive”.

On to `C/C=C/C=C/C(=O)O`, for which the molecule was classed as inactive in assay [6] and in assay [9]. Also, the max response is -1.45% (inactive) in assay [7], -7.74% (inactive) in [1] and 0.0589% (inactive) in assay [8]. Also, in assay [2], the Potency result is “inactive”.

Turning to `CC(C)(COP(=O)(O)OP(=O)(O)OC[C@H]1O[C@@H](n2cnc3c(N)ncnc32)[C@H](O)[C@@H]1OP(=O)(O)O)C(O)C(=O)NCCC(=O)NCCS` (stereo not given in full), the max response in assay [1] was -9.49% (inactive). Also, the Potency entry in assay [2] was “inactive”.

On to `CC(=O)NCCCS(=O)(=O)O`, for which the max response in assay [1] was 7.56% (inactive). The Potency result in assay [2] is “inactive”.

For `F[Si-2](F)(F)(F)(F)F`, the max response in assay [1] was 2.76% (inactive). In addition, the Potency entry in assay [2] is “inactive”.

As for `FC(F)(F)C(F)(F)C(F)(F)C(F)(F)C(F)(F)F`, the max response in assay [1] is -2.45% (inactive). Also, in assay [2], the Potency result was “inactive”.

Consider `CC(C)C[C@@H](NC(=O)[C@@H](O)[C@H](N)Cc1ccccc1)C(=O)O`, for which the max response in assay [1] is 1.84% (inactive). The Potency result in assay [2] was “inactive”.

Consider `CC(C)(Oc1ccc(C2CCCc3ccccc32)cc1)C(=O)O` (stereo not given), for which the max response in assay [1] is -6.04% (inactive). Moreover, the Potency entry in assay [2] is “inactive”.

Regarding `CCC(C)[C@@H](N)C(=O)O` (stereo not given in full), in assay [1], the max response is -1.27% (inactive). Further, the Potency entry in assay [2] is “inactive”.

Take `NCCC[C@H](N)CC(=O)N[C@H]1CNC(=O)[C@H]([C@H]2C[C@H](O)NC(N)=N2)NC(=O)/C(=C/NC(N)=O)NC(=O)[C@H](CO)NC(=O)[C@H](CO)NC1=O` (β3hOrn-[Dap]SS[ΔAla(Z-3-ureido)][X5]; lactam 1-C): in assay [1], the max response was 13.7% (inactive).

Regarding `COc1cc2c(cc1OC)[C@@H](c1ccccc1)CN(C)CC2`, in assay [1], the max response is -3.71% (inactive). In [2], the Potency entry was “inactive”.

On to `CC(C)=CCC/C(C)=C/CC/C(C)=C/CC/C(C)=C/CC1=C(C)C(=O)c2ccccc2C1=O`, for which, in assay [1], the Potency was 7.94 µM (active). In addition, in assay [2], the Potency entry is “inactive”.

For the molecule `C/C(=C\C(=O)OCCCCCCCCC(=O)O)C[C@@H]1OC[C@H](C[C@@H]2O[C@H]2[C@@H](C)[C@H](C)O)[C@@H](O)[C@H]1O`, the max response in [1] is -6.76% (inactive). For the same molecule, in assay [2], the Potency result was “inactive”.

For the molecule `CC(C)CCC[C@@H](C)[C@H]1CC[C@H]2[C@@H]3CC[C@@H]4C[C@H](O)CC[C@]4(C)[C@H]3CC[C@]12C`, in assay [1], the max response is -3.57% (inactive). The Potency result in assay [2] is “inactive”.

`O=C1CCC(c2ccccc2)(C2CCN(Cc3ccccc3)CC2)C(=O)N1` (stereo not given): the max response in assay [1] was 0.775% (inactive). Further, the Potency result in assay [2] is “inactive”.

Consider `C=CC[N+]1([C@H]2C[C@H]3[C@@H]4CC[C@H]5C[C@H](O)[C@@H](N6CCOCC6)C[C@]5(C)[C@H]4CC[C@]3(C)[C@H]2OC(C)=O)CCCC1`, for which, in assay [1], the max response is -0.733% (inactive). The Potency result in assay [2] was “inactive”.

Consider `Nc1nc2c(c(=O)[nH]1)N(C=O)C(CNc1ccc(C(=O)N[C@@H](CCC(=O)O)C(=O)O)cc1)CN2` (stereo not given in full), for which the max response in assay [1] was 8.32% (inactive). The Potency entry in [2] is “inactive”.

On to `C#C[C@]1(O)CC[C@H]2[C@@H]3CCC4=C(CCC(=O)C4)[C@H]3CC[C@@]21C`, for which the max response in assay [1] was 12.4% (inactive). Also, in [2], the Potency entry was “inactive”.

For `COc1ccc(C(=O)c2ccc(C)cc2)c(O)c1`, the max response in [1] was -6.86% (inactive). Moreover, the Potency entry in assay [2] was “inactive”.
